Reference: the supplement of paper PMC10849652
Of roughly 7,900 targets only a part is listed; those with a hit were picked by preference. About 0.6% of all pairs of compound and target were hits. Unmarked numbers belong to inactive results.

Columns and labels:
Test in all cases: log2 fold change, soluble protein after heating vs DMSO (PISA); higher = thermal stabilisation; K562 cells, 10 uM, 30 min; active = over 0.2 and 3.5 SD of the protein, either way, in both replicates (recomputed)
[1] = compound: CC1=C(C=C(C=C1)NC(=O)C2=CC(=CC=C2)C(C)(C)C#N)NC3=CC4=C(C=C3)N=CN(C4=O)C
Outline: (§1)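 K562 cells (2×10^6 cells/mL) were treated with 10 μM compound for 30 min, and aliquots were heated for 3 min over 48°C-58°C. Pooled aliquots were extracted in PBS with 0.5% NP-40 at 4°C, and the supernatant after 21,000xg for 90 min was measured by TMTpro 16plex LC-MS/MS with channel sums equalised. Reported thermal stability, relative to control samples and from duplicates, is a log2 fold change.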

[2] = compound: CC1=C(C=C(C=C1)NC(=O)C2=CC(=CC=C2)N(C)C)NC(=O)C3=CC=C(C=C3)O
Outline: as §1

[3] = compound: CC1=CC=C(C=C1)SC2=C3C=C(SC3=CN=C2)C(=O)N
Outline: as §1

[4] = compound: CC1=NC(=CC=C1)C2=C(N=C(N2)C(C)(C)C)C3=CC4=NC=CN=C4C=C3
Outline: as §1

Nexturastat A = compound: CCCCN(Cc1ccc(C(=O)NO)cc1)C(=O)Nc1ccccc1 [Nexturastat A]
Outline: as §1

vemurafenib = compound: CCCS(=O)(=O)Nc1ccc(F)c(C(=O)c2c[nH]c3ncc(-c4ccc(Cl)cc4)cc23)c1F [vemurafenib]
Outline: as §1

[5] = compound: CCCS(=O)(=O)Nc1ccc(F)c(C(=O)c2c[nH]c3ncc(Cl)cc23)c1F
Outline: as §1

[6] = compound: CCCc1cc(C)[nH]c(=O)c1CNC(=O)c1cc(-c2ccnc(N3CCN(C)CC3)c2)cc2c1cnn2C(C)C
Outline: as §1

givinostat = compound: CCN(CC)Cc1ccc2cc(COC(=O)Nc3ccc(C(=O)NO)cc3)ccc2c1 [givinostat]
Outline: as §1

barasertib = compound: CCN(CCCOc1ccc2c(Nc3cc(CC(=O)Nc4cccc(F)c4)[nH]n3)ncnc2c1)CCOP(=O)(O)O [barasertib]
Outline: as §1

[7] = compound: CC[C@@H]1C(=O)N(C)c2cnc(Nc3ccc(C(=O)NC4CCN(C)CC4)cc3OC)nc2N1C1CCCC1
Outline: as §1

volasertib = compound: CC[C@@H]1C(=O)N(C)c2cnc(Nc3ccc(C(=O)N[C@H]4CC[C@H](N5CCN(CC6CC6)CC5)CC4)cc3OC)nc2N1C(C)C [volasertib]
Outline: as §1

[8] = compound: CC[C@H](C)N1C=C(C2=C(C=C(C=C21)C3=CN=C(C=C3)N4CCNCC4)C(=O)NCC5=C(C=C(NC5=O)C)C)C
Outline: as §1

epoxomicin = compound: CC[C@H](C)[C@@H](C(=O)N[C@@H]([C@@H](C)O)C(=O)N[C@@H](CC(C)C)C(=O)[C@]1(CO1)C)NC(=O)[C@H]([C@@H](C)CC)N(C)C(=O)C [epoxomicin]
Outline: as §1

[9] = compound: CCn1c(C(=O)N(C2CC2)C2CC2)cc2c3c(ncn3C)c(Nc3cc(C)n(C)n3)nc21
Outline: as §1

[10] = compound: CCn1cc(-c2ccnc3[nH]c(-c4cccc(CN(C)C)c4)cc23)c(-c2ccc(NC(=O)N(C)C)cc2)n1
Outline: as §1

[11] = compound: CN(C)CC(=O)Nc1ccc2[nH]c(=O)c3ccccc3c2c1
Outline: as §1

rosiglitazone = compound: CN(CCOC1=CC=C(C=C1)C[C@H]2C(=O)NC(=O)S2)C3=CC=CC=N3 (racemic) [rosiglitazone]
Outline: as §1

[12] = compound: CN1C2=C(C3=C1C(=O)N(N=C3)CC4=CC(=CC=C4)N)SC(=C2)S(=O)C
Outline: as §1

[13] = compound: CN1CCC(CNc2ccc3ncc(-c4cccc(OC(F)(F)F)c4)n3n2)CC1
Outline: as §1

Chain of UniProt Q8TD22 (Q8TD22 whole entry, looked up): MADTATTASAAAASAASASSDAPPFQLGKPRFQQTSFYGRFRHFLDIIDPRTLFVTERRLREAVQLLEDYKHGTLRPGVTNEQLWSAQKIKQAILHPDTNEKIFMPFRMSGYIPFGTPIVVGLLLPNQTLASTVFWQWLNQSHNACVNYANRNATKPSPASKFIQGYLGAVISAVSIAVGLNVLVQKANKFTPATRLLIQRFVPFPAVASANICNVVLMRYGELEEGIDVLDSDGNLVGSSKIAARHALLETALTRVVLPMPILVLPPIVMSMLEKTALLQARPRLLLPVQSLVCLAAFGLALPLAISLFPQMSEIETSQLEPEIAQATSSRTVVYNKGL
Chain of UniProt Q9NQG5 (Q9NQG5 whole entry, looked up): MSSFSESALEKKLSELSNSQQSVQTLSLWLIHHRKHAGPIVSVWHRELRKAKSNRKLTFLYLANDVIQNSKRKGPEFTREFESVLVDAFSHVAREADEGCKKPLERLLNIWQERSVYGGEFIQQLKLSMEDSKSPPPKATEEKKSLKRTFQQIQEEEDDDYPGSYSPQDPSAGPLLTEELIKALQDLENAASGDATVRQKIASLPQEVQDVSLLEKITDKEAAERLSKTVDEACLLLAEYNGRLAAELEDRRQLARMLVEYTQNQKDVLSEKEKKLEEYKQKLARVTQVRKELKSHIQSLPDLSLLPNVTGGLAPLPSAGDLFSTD
Chain of UniProt Q8NEM2 (Q8NEM2 whole entry, looked up): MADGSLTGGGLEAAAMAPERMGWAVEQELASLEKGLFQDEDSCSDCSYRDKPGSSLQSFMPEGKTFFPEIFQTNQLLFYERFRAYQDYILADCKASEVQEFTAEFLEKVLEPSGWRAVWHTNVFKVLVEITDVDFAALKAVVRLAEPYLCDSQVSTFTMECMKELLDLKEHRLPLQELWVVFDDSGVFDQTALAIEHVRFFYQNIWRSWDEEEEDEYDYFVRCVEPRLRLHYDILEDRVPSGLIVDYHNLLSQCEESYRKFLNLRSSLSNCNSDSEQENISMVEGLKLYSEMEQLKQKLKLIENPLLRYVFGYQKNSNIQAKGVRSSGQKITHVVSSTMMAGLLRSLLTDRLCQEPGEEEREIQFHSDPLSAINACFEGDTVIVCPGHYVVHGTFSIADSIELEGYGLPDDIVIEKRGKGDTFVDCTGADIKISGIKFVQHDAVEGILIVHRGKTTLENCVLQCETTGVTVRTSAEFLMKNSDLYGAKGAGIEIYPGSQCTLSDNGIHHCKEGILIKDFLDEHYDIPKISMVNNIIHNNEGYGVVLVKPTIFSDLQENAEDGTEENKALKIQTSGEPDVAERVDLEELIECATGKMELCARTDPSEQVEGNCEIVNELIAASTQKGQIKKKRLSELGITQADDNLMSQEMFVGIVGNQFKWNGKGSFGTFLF
Chain of UniProt Q9UKL0 (Q9UKL0 whole entry, looked up): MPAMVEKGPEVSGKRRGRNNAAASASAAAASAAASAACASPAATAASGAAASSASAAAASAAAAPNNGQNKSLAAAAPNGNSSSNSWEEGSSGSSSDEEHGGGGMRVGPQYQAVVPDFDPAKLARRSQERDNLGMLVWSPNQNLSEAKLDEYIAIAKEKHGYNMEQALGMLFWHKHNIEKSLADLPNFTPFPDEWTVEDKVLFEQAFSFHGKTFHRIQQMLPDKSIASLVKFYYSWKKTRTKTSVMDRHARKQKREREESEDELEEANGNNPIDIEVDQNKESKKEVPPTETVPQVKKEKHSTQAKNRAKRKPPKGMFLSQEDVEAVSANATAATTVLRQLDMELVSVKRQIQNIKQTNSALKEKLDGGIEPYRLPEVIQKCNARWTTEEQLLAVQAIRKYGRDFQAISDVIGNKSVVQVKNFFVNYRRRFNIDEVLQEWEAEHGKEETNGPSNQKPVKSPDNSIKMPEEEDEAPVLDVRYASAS
Chain of UniProt Q04206 (Q04206 whole entry, looked up): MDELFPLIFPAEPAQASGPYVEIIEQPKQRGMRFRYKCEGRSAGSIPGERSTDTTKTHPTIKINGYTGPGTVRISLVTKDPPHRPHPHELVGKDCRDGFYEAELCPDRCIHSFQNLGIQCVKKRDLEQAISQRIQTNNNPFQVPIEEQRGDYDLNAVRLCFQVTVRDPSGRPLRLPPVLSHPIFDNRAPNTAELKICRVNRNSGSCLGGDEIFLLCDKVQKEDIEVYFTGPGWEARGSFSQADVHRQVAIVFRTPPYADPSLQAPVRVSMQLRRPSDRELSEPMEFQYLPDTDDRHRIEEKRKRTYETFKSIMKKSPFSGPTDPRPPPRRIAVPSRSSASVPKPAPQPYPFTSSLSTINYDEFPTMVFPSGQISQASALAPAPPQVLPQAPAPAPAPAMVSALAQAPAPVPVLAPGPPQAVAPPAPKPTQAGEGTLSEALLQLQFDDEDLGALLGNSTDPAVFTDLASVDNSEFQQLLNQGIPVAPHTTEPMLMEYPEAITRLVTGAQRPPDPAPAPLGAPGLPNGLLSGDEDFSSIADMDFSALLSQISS
Chain of UniProt P51148 (P51148 whole entry, looked up): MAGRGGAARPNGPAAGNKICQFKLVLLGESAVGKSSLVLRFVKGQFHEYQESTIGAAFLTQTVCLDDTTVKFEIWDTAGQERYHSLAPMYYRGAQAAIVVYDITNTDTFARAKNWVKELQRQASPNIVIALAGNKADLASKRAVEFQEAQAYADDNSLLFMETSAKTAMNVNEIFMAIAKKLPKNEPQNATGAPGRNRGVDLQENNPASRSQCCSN
Chain of UniProt Q92878 (Q92878 whole entry, looked up): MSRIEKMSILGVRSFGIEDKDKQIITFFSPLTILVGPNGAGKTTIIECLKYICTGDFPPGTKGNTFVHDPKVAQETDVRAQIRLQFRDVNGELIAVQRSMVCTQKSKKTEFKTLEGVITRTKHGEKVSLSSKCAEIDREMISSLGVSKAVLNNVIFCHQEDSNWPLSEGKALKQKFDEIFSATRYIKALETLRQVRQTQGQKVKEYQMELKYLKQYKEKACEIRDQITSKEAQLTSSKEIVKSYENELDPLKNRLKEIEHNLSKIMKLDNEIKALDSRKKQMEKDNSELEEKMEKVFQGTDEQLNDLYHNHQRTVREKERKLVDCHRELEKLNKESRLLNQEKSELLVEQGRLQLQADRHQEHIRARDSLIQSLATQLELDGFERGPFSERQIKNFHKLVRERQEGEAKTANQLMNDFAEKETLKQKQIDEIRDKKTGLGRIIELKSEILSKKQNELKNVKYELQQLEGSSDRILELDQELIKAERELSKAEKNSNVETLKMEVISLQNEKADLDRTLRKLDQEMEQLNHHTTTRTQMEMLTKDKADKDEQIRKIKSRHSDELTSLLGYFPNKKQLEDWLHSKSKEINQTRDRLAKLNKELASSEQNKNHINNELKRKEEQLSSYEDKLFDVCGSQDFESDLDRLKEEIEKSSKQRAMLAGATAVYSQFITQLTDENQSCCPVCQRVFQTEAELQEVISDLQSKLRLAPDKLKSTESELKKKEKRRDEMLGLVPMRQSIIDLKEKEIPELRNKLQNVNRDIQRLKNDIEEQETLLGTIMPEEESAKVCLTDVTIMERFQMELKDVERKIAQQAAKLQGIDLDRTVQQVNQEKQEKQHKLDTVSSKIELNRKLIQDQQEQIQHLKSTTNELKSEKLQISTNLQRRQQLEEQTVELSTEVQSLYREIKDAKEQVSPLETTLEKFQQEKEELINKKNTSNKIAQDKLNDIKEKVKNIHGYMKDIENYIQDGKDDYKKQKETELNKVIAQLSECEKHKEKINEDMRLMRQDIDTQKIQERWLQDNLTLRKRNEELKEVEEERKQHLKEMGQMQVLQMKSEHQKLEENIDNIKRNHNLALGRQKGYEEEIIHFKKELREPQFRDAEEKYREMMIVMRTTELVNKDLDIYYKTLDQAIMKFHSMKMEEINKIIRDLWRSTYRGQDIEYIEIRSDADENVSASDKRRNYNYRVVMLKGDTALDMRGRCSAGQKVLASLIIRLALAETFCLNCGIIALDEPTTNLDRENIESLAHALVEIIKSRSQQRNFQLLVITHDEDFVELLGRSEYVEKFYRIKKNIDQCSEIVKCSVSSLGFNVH
Chain of UniProt Q99961 (Q99961 whole entry, looked up): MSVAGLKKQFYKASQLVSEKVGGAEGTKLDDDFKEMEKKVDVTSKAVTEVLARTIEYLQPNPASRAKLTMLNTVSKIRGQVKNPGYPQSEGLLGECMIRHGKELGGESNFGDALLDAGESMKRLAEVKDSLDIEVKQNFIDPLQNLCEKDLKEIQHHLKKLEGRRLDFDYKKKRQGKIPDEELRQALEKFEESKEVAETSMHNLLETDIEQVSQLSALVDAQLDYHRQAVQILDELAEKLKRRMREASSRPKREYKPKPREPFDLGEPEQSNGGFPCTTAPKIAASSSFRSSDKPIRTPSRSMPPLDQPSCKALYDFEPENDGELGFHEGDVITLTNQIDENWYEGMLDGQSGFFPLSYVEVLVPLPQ
Chain of UniProt Q5VZM2 (Q5VZM2 whole entry, looked up): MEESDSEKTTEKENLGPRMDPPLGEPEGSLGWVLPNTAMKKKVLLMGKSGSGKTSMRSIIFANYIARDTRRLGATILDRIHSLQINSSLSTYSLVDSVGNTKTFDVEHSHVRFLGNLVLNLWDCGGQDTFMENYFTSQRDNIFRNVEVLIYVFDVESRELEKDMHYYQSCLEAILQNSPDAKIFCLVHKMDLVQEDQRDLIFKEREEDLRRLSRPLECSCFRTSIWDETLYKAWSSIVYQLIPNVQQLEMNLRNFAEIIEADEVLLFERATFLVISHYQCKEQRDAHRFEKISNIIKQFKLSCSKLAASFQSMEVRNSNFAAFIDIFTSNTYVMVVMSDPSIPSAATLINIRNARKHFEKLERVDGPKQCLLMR
Chain of UniProt P35244 (P35244 whole entry, looked up): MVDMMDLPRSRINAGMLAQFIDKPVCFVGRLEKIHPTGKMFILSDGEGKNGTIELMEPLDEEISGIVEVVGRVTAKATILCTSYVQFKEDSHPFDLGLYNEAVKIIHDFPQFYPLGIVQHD

Row | Target | log2 fold change [1] | log2 fold change [2] | log2 fold change [3] | log2 fold change [4] | log2 fold change (Nexturastat A) | log2 fold change (vemurafenib) | log2 fold change [5] | log2 fold change [6] | log2 fold change (givinostat) | log2 fold change (barasertib) | log2 fold change [7] | log2 fold change (volasertib) | log2 fold change [8] | log2 fold change (epoxomicin) | log2 fold change [9] | log2 fold change [10] | log2 fold change [11] | log2 fold change (rosiglitazone) | log2 fold change [12] | log2 fold change [13]
1 | RRAGB (UniProt Q5VZM2) | 0.013 | 0.018 | 0.011 | -0.01 | -0.071 | 0.001 | 0.028 | -0.023 | -0.044 | -0.004 | 0 | 0.011 | -0.017 | 0.047 | 0.015 | -0.041 | -0.027 | -0.015 | -0.022 | -0.191
2 | SH3GL1 (UniProt Q99961) | 0.022 | -0.077 | 0.06 | 0.021 | 0.141 | 0.1 | 0.1 | 0.037 | 0.024 | 0.084 | -0.137 | -0.459 (active) | 0.082 | 0.008 | -0.077 | -0.028 | 0.091 | 0.062 | -0.006 | -0.196
3 | RAB5C isoform 2 (UniProt P51148) | 0.069 | -0.02 | 0.02 | 0.01 | -0.029 | 0.015 | 0.008 | -0.017 | 0.006 | -0.031 | 0.004 | 0.045 | -0.024 | 0 | 0.029 | -0.002 | 0 | -0.011 | -0.032 | 0.018
4 | SFXN5 (UniProt Q8TD22) | -0.013 | 0 | 0.049 | 0.024 | -0.026 | 0.135 | 0.012 | 0.012 | 0.124 | 0.057 | 0.048 | -0.034 | 0.022 | -0.009 | -0.012 | -0.039 | 0.006 | 0.007 | -0.209 | 0.063
5 | RPRD1B (UniProt Q9NQG5) | 0.007 | -0.021 | -0.029 | 0.101 | -0.054 | 0.05 | 0.07 | -0.057 | -0.064 | 0.007 | -0.057 | -0.245 (active) | 0.077 | 0.075 | 0.009 | -0.005 | 0 | 0.052 | -0.059 | -0.077
6 | RAC1 (UniProt P63000) | 0.14 | -0.002 | -0.055 | 0.241 | -0.021 | -0.046 | -0.008 | 0.032 | -0.059 | -0.026 | -0.024 | 0.03 | 0.026 | 0.019 | 0.019 | 0.044 | 0.05 | 0.069 | -0.067 | 0.35 (active)
7 | RPL31 (UniProt P62899) | -0.005 | 0.01 | -0.086 | -0.075 | 0.168 | -0.145 | -0.15 | 0.092 | 0.031 | -0.149 | 0.212 | 0.457 | 0.01 | -0.238 | 0.036 | 0.216 | -0.108 | -0.124 | 0.251 | 0.259
8 | RPA3 (UniProt P35244) | 0.076 | -0.059 | 0.111 | 0.014 | 0.091 | 0.298 (active) | 0.053 | -0.044 | -0.109 | 0.066 | -0.006 | -0.056 | -0.002 | 0.06 | 0.021 | -0.044 | 0.163 | 0.003 | -0.054 | 0.039
9 | RCOR1 (UniProt Q9UKL0) | -0.061 | -0.089 | 0.037 | 0.021 | 0.054 | 0.016 | 0.029 | -0.032 | 0.114 | 0.01 | 0.116 | 0.001 | 0.212 | 0.002 | -0.002 | -0.033 | 0.006 | 0.077 | -0.024 | -0.037
10 | RAC3 (UniProt P60763) | 0.025 | -0.021 | 0.084 | -0.004 | -0.042 | 0.006 | -0.006 | -0.044 | -0.037 | -0.015 | 0.039 | 0.075 | -0.082 | -0.008 | 0.051 | -0.149 | 0 | 0 | -0.095 | 0.035
11 | RPS18 (UniProt P62269) | -0.014 | 0 | -0.049 | -0.061 | 0.148 | -0.125 | -0.04 | -0.01 | 0.021 | -0.067 | 0.158 | 0.3 | -0.011 | -0.111 | -0.029 | 0.057 | -0.036 | -0.11 | 0.096 | 0.11
12 | RPS13 (UniProt P62277) | 0.006 | 0.022 | -0.044 | -0.057 | 0.119 | -0.144 | -0.09 | 0.091 | 0.045 | -0.101 | 0.219 | 0.567 | 0.035 | -0.324 | 0.055 | 0.236 | -0.066 | -0.12 | 0.219 | 0.243
13 | SHCBP1 (UniProt Q8NEM2) | 0 | -0.032 | 0 | 0.07 | 0.047 | 0.102 | 0.027 | -0.014 | 0.018 | 0.117 | -0.013 | -0.052 | 0.102 | -0.008 | -0.084 | 0.117 | 0.111 | -0.028 | 0.056 | -0.139
14 | RELA (UniProt Q04206) | 0.013 | 0 | 0.016 | 0.014 | 0.028 | 0.014 | 0.067 | 0.021 | 0.015 | 0.013 | -0.063 | -0.263 (active) | 0.013 | 0.025 | 0.027 | -0.043 | -0.019 | 0.039 | -0.009 | -0.011
15 | RAD50 isoform 2 (UniProt Q92878) | 0 | -0.024 | 0.004 | 0.009 | -0.005 | 0.027 | 0.038 | 0.014 | 0.026 | 0.033 | -0.069 | -0.228 (active) | 0.041 | 0.041 | -0.012 | -0.001 | 0.025 | 0.031 | -0.03 | -0.074
16 | RTN4IP1 (UniProt Q8WWV3) | 0.253 | -0.033 | 0.294 | 0.119 | -0.061 | 0.034 | -0.041 | -0.218 | -0.081 | 0.031 | -0.118 | -0.196 | -0.059 | -0.02 | 0.009 | -0.079 | -0.003 | 0.965 (active) | -0.219 | -0.12
